# A selection: hits, their analogues and other compounds. The true share with any hit is near 2.9%.
# PLCg1 inh = PLC-gamma1 enzyme inhibitors, primary screen, biochemical, fluorescence, purified enzyme; 1-phosphatidylinositol 4,5-bisphosphate phosphodiesterase gamma-1 (Homo sapiens), P19174; fluorogenic substrate; inhibition, % at 12.2 µM; 370,000 tested, 0.84% active; AID 720700, 2013; in the data active means inhibition above about 9.5%
# KLK7 zymogen act = proKLK7 zymogen activators, primary screen, biochemical, fluorescence intensity. Kallikrein-7 (Homo sapiens), P49862. purified proKLK7, EDANS-DABCYL substrate fluorescence; 100% is mature enzyme control, 0% vehicle. activation, % at 7 µM. 370,000 tested, 0.9% active;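 active means activation above the mean of all tested compounds plus 3 SD, computed per campaign excluding outliers beyond control limits, cut at about 13% in these data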
# ADAM10 inh = human ADAM10 inhibitors, primary screen, biochemical, QFRET, HTS | recombinant ADAM10, EDANS/DABCYL FRET peptide cleavage, 3 h | inhibition, % at 7 µM | 370,000 tested, 0.62% active | AID 720582, 2013;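 active means inhibition above a per-campaign cutoff equal to the mean of compounds falling between control-based bounds plus 3 SD, cut at about 20% in these data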;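 further: 0% = DMSO wells while the 100% control is not disclosed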
# PLC-beta3 inh = human PLC-beta3 inhibitors, primary screen, biochemical, fluorescence. Purified PLC-beta3, fluorogenic substrate. inhibition, % at 12.2 µM. 370,000 tested, 0.18% active. AID 720704, 2013; in the data active means inhibition above about 11%;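 further: 0% = median of compound wells on plate and 100% = full blocker control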
# ADAM17 inh = ADAM17 inhibitors, primary screen, biochemical, QFRET; 370,000 tested, 0.83% active; recombinant ADAM17, EDANS/DABCYL FRET peptide cleavage; Disintegrin and metalloproteinase domain-containing protein 17 (Homo sapiens), P78536; inhibition, % at 6.95 µM;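 active means inhibition above the mean of compounds lying between control limits plus 3 SD, set per campaign, cut at about 8.5% in these data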;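 further: 0% = DMSO-only wells as the low control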
# Target sequence (P78536 215-824 limits assumed): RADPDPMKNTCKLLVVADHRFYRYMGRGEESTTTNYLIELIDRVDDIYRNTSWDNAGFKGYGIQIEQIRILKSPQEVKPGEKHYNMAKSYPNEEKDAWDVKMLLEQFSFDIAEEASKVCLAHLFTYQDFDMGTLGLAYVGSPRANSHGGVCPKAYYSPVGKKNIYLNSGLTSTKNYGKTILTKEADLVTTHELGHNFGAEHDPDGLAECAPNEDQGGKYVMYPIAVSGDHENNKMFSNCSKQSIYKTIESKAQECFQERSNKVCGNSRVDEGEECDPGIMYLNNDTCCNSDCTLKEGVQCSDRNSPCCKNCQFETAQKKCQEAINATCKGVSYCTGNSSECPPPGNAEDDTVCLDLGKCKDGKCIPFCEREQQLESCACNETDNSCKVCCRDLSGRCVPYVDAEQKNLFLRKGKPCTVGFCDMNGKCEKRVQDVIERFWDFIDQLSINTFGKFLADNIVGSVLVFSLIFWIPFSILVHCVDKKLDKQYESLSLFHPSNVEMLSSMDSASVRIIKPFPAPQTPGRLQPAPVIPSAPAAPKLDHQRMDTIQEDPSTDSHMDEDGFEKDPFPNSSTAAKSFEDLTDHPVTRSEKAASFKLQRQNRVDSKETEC
# ADAM10 confirm = human ADAM10 inhibitors, confirmation, biochemical, QFRET, triplicate; shares compounds with ADAM10 inh; ADAM10 QFRET peptide cleavage, EDANS fluorescence; inhibition, % at 6.95 µM; 2,100 tested, 1% active; AID 743208, 2013;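 active means inhibition above about 20% chosen separately for each screening run, limit read from the data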;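 further: 0% = DMSO wells and 100% = marimastat wells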
# ADAM17 counter = ADAM17 inhibitors, counter-screen for ADAM10 exosite inhibitor project, biochemical, QFRET, high throughput; inhibition, % at 6.95 µM; AID 743214, 2013; shares compounds with ADAM10 inh; 2,100 tested, 0.5% active; ADAM17 QFRET peptide cleavage, EDANS fluorescence;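 active means mean triplicate inhibition above the solvent-only control wells' mean plus 3 SD, cut at about 12% in these data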;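 further: 0% = DMSO wells and 100% = marimastat wells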
# * marks the source's active call; other numbers are inactive results; i = inactive; x = no result shown.
SMILES,PLCg1 inh,KLK7 zymogen act,ADAM10 inh,PLC-beta3 inh,ADAM17 inh,ADAM10 confirm,ADAM17 counter
Cc1cc(C)c2c(=O)n3c(nc2c1)C(Cc1ccc(O)cc1)NC(=O)c1cc2ccccc2cc1-3 (stereo not given),0.5,-2.1,22.6*,-1.3,8.1,20.9*,7.6
Cc1ccc(C(=O)COC(=O)c2cccc(NC(=O)c3ccc([N+](=O)[O-])cc3[N+](=O)[O-])c2)cc1,1.9,-0.6,25.0*,4.4,4.4,6.1,1.5
Cn1c(NCc2cc(Br)ccc2O)nc2ccccc21,5.3,0.4,20.6*,3.8,4.8,0.9,0.5
CN(C)c1nc(-c2ccccn2)nnc1-c1ccccc1,0.4,-0.9,4.0,-5.1,2.4,x,x
CCOC(=O)c1ccc(N2C(=O)c3n[nH]c(C)c3C2c2ccco2)cc1 (stereo not given),2.0,0.7,1.9,4.1,1.0,x,x
Nc1nc(N)c(-c2cccc(C(F)(F)F)c2)c(Cc2cccc(C(F)(F)F)c2)n1,4.0,-0.5,36.5*,1.3,14.6*,0.6,0.3
Cc1cccc(N2C(=O)CC(Sc3nc(C)c4c(n3)CCCC4)C2=O)c1 (stereo not given),-3.1,0.0,2.9,-0.4,-2.1,x,x
COc1cc(Sc2ccc(C)cc2)c(OC)cc1N,-5.6,-0.1,29.7*,-9.2,-1.0,2.1,1.4
CSCCC(NC(=O)c1ccco1)C(=O)NC1CCCCCC1 (stereo not given),-1.8,-0.6,-4.0,-3.0,-0.7,x,x
COc1ccccc1NS(=O)(=O)c1cc(NC(=O)c2ccc(Cl)nc2)ccc1Cl,-1.7,0.5,4.3,2.2,6.0,x,x
CCNc1cc2n(c(=O)n1)CCc1cc(OC)c(OC)cc1-2,-128.0,5.6,-302.1,-203.1,-90.5,x,x
OC(c1ccccc1)(c1nc(/C=C/c2ccccc2)cs1)C(F)(F)F (stereo not given),0.9,-0.1,21.0*,3.9,6.8,7.9,3.1
COc1cccc(NC(=O)C2(C)CCN2C(=O)Cc2ccc(-c3ccccc3)cc2)c1 (stereo not given),-1.0,-0.3,25.1*,-4.2,8.3,5.6,1.6
Cc1ccc(S(=O)(=O)N2[C@@H](c3ccc(Cl)cc3)C(C(=O)O)=CC[C@H]2c2ccc(C(C)C)cc2)cc1,-1.2,0.1,20.7*,-5.3,0.8,1.3,-0.4
COc1ccc(N2CCN(C(=O)CN(c3ccc(OC)cc3)S(=O)(=O)c3ccccc3)CC2)cc1,0.0,-0.2,20.6*,-6.9,1.3,3.4,-0.5
Cc1csc(SCC(=O)Nc2cccc(S(=O)(=O)N3CCOCC3)c2)n1,-1.4,0.3,2.7,-2.8,-2.3,x,x
CCCCn1c(-c2ccc(OC(F)F)cc2)nc2c1c(=O)[nH]c(=O)n2CC(C)C,-1.1,-0.4,-9.0,0.9,-4.0,x,x
CCOc1ccc(-c2nnc(-c3ccccc3)n2-c2ccccc2)cc1,-3.3,-0.9,2.3,4.0,0.4,x,x
O=C(O)c1ccc(-n2cccc2/C=N\NC(=O)c2cc3cc(Br)ccc3o2)cc1,-256.3,0.8,-1.3,-332.4,-4.0,x,x
O=C(CSc1nc2ccc(NC(=O)c3ccccc3C(=O)O)cc2s1)Nc1c(Cl)cccc1Cl,-4.7,-1.5,20.4*,-23.9,3.7,0.4,0.6
O=C(CCC(=O)Nc1ccccc1Cl)NNC(=S)Nc1ccccc1C(F)(F)F,-1.0,-0.1,28.3*,-3.5,6.1,6.2,3.2
Oc1ccc(C[C@H]2CNC(=S)N2CC2CCCN2C[C@H](Cc2ccccc2)N2C[C@H](Cc3ccc(O)cc3)N(CC3CCCCC3)C2=S)cc1 (stereo not given in full),4.8,-0.1,25.4*,5.7,4.2,15.1,5.9
Cn1c(=O)c(=O)n(C)c2cc(S(=O)(=O)N3CCN(Cc4ccc(F)cc4)CC3)ccc21,-3.1,-0.2,-1.6,-3.2,3.8,x,x
Cc1ccc(-c2cc(C(=O)NCCCN3CCCC3)c3ccccc3n2)cc1C,-104.1,9.4,i,-146.3,-185.2,x,x
CCCCNC(=O)Nc1c(C(=O)OCC)[nH]c2ccccc12,3.4,-0.7,-9.6,-5.1,-0.4,x,x
SMILES,PLCg1 inh,KLK7 zymogen act,ADAM10 inh,PLC-beta3 inh,ADAM17 inh,ADAM10 confirm,ADAM17 counter
Oc1cc2c(cc1C(c1ccc(Cl)c(Cl)c1)N1CCCC1)OCO2 (stereo not given),2.6,-0.5,27.1*,-3.0,8.0,18.8,6.3
CCC(CO)Oc1cc(NCc2ccc(Cl)cc2Cl)c2ncn(C(C)C)c2c1 (stereo not given),3.8,0.2,22.2*,1.1,7.3,5.3,0.3
Cc1cc(CN(Nc2ccccc2)c2ccccc2)cc(C)n1,3.4,0.8,-4.6,2.9,0.7,x,x
Cc1ccc(C2(c3ccccc3)NC(=O)N(CC(=O)NCc3ccccc3)C2=O)cc1C (stereo not given),4.1,-0.4,22.9*,3.1,8.2,3.0,0.7
CCOC(=O)c1cc(-c2ccc(C)cc2)nc2nc(SC)[nH]c(=O)c12,-149.4,5.1,-408.6,-153.7,-94.6,x,x
CCCC(=O)N1N=C(c2ccccc2)CC1c1cn(C)c2ccccc12 (stereo not given),-24.3,-0.6,-9.8,-30.1,-1.2,x,x
Cc1ccc(S(=O)(=O)c2ccc(NC(=O)c3c(F)cccc3F)cc2)cc1,-0.1,0.1,23.9*,-2.8,7.1,0.2,0.8
CCN(CC)S(=O)(=O)c1cccc(NC(=O)COc2ccc(F)cc2Br)c1,-0.5,-0.1,20.6*,4.5,2.1,-0.8,1.3
CCCCOCCCNC(=O)C[C@H]1C[C@@]2(C(=O)OC)C(=C[C@H](C3CCCC3)O[C@@H]2C)N(Cc2ccc(Cl)cc2Cl)C1=O,-0.4,0.6,-2.7,4.2,-1.7,x,x
O=C1C=CC(=Nc2ccc(F)cc2)O1,1.1,-0.6,-3.3,-5.1,-2.0,x,x
CCN1CCCC1CNS(=O)(=O)c1ccc(Br)cc1 (stereo not given),1.0,0.1,-5.1,-5.0,-4.4,x,x
Cc1cc(NC(=O)COc2ccccc2C)no1,3.2,-0.3,6.8,4.0,-1.9,x,x
NC(=O)CSc1ncc(-c2ccc([N+](=O)[O-])cc2)[nH]1,-4.2,-0.1,4.4,-5.2,1.8,x,x
Cc1ccc2oc(=O)c(/C=C(\O)c3ccco3)nc2c1,0.4,0.0,21.3*,-13.4,1.3,1.4,-1.2
CC(C)N1C(=O)C(Cc2nc3ccccc3c(=O)n2-c2ccccc2)c2ccccc21 (stereo not given),-2.6,-0.2,85.5*,-0.2,1.7,2.9,0.7
COc1ccc(C2=NOC(C(=O)Nc3ccc4c(c3)OCO4)C2)cc1 (stereo not given),3.5,-0.4,22.1*,0.4,3.8,2.9,1.5
N#Cc1ccc(CN(Nc2ccccc2)c2ccccc2)cc1,7.1,5.7,26.5*,2.8,7.5,4.5,2.1
